Sampled rows, rich in hits. Any-hit rate of the full collection: about 3.3%.
HCV inhibitor: HCV inhibition; Huh7.5.1 HCVcc-Cre infection, luciferase reporter, 44 h; Potency, µM (titrated, usually from 41.8 µM), hits mostly inhibitors; actives 3.4% (n = 340,000); AID 651820; active = well fitted inhibition curve with a large enough effect; inconclusive = small, poorly fitted or top-dose-only effect, or another doubt; inactive = no such curve, though single readings can be large or run the other way
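Luciferase read-out (15 sec integration) after a 15 min room-temperature substrate step quantifies HCVcc-Cre infection. Cells, 1,000 per well, had compound added 4 h post-plating, then virus at ~0.5 moi, and were cultured 44 h.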
Vaccinia mCherry: vaccinia inhibition (mCherry reporter); Vaccinia virus mCherry reporter infection, fluorescence; Potency, µM (highest dose often 36.5 µM), actives largely listed as inhibitors; actives 0.63% (n = 310,000); calls by dose curve; tested in A549 cells; also: nearly all actives have a fitted effect of over 35% in size
VACV Venus inh: inhibitors of vaccinia virus (Venus reporter); Vaccinia virus Venus reporter expression, fluorescence; Potency, µM (titrated, usually from 36.5 µM), most hits filed as inhibitors; actives 0.46% (n = 330,000); calls by dose curve; tested in A549 cells; also: nearly all actives have a fitted effect of over 30% in size
Numbers stand for hits; ! = a repeat was not active; [ ] = dose if it differs, or a comment.

How did Cc1cccc(Cn2c(=O)n3nc(-c4ccccc4)nc3c3ccccc32)c1 do in these assays?
Vaccinia mCherry: inactive; VACV Venus inh: inactive

Results for CCN1CCN(CCCNC(=O)c2ccc3c(c2)NC(=O)/C(=C\c2cccc(C)c2)S3)CC1 ?
HCV inhibitor: 1.8µM

How did CCOC(=O)C1=C(C)N=c2s/c(=C\c3ccc(C(=O)O)cc3)c(=O)n2C1c1ccc(OC)cc1OC (stereo not given) do in these assays?
HCV inhibitor: inactive; Vaccinia mCherry: inactive; VACV Venus inh: inactive

How did CCOC(=O)c1sc(NC(=O)c2sccc2C)cc1C do in these assays?
HCV inhibitor: 10µM

How did Cc1ccccc1-c1nc(CS(=O)(=O)CC(=O)N(C)C2CCCCC2)c(C)o1 do in these assays?
HCV inhibitor: 11.2µM!; Vaccinia mCherry: inconclusive; VACV Venus inh: inconclusive

How did CCC(=O)Nc1cccc(-n2nnnc2SCC(=O)NCc2ccco2)c1 do in these assays?
HCV inhibitor: inactive; Vaccinia mCherry: inactive[1.46 µM]; VACV Venus inh: inactive

Results for Cc1nc(SCC(=O)NC(C)(C#N)C2CC2)c2c(-c3cccs3)csc2n1 (stereo not given) ?
HCV inhibitor: 10µM; Vaccinia mCherry: inactive; VACV Venus inh: inactive

Results for COC(=O)c1c(-c2cccs2)csc1NC(=O)c1cccnc1 ?
HCV inhibitor: 11µM; VACV Venus inh: inactive

Results for CC1(C)Cc2ccccc2C(NNC(=O)c2ccc(Br)o2)=N1 ?
HCV inhibitor: inconclusive; Vaccinia mCherry: inactive; VACV Venus inh: inactive

Results for COc1cc(Cl)c(CN2CCOc3ccc(CN4CCCCC4CO)cc3C2)cc1OC (stereo not given) ?
Vaccinia mCherry: inactive; VACV Venus inh: inactive

What do the screens show for `O=C(NNC1=Nc2cccc3cccc1c23)c1ccc(Br)cc1`?
HCV inhibitor: inconclusive; Vaccinia mCherry: inconclusive; VACV Venus inh: inactive

What do the screens show for `O=c1oc2ccc(Cl)cc2cc1-c1cn2c(n1)sc1ccccc12`?
Vaccinia mCherry: inactive; VACV Venus inh: inactive

What do the screens show for `Cn1c(C(=O)NCc2ccccc2F)cc2oc3ccccc3c21`?
Vaccinia mCherry: inconclusive; VACV Venus inh: inactive

How did Cc1ccc(Cl)c(OCC(=O)Nc2ccc3c(c2)OCCO3)c1 do in these assays?
HCV inhibitor: 10µM; Vaccinia mCherry: inactive; VACV Venus inh: inactive

Results for Cc1nn(-c2ccccc2)c2nc(-c3ccccc3)cc(C(=O)N3CCOCC3)c12 ?
HCV inhibitor: inconclusive; Vaccinia mCherry: inactive; VACV Venus inh: inactive

How did O=C(Nc1cccc([N+](=O)[O-])c1)c1cc2ccccc2cc1O do in these assays?
HCV inhibitor: 5.6µM; Vaccinia mCherry: inconclusive; VACV Venus inh: inconclusive

Results for NC(c1ccccc1)c1csc(NC(=O)Nc2cccc(Cl)c2)n1 (stereo not given) ?
Vaccinia mCherry: inactive; VACV Venus inh: 10µM

How did Cc1cc(C)nc(N(C#N)CC(=O)c2ccccc2)n1 do in these assays?
HCV inhibitor: 16µM; Vaccinia mCherry: inconclusive; VACV Venus inh: inconclusive

How did COc1ccccc1C(CC(=O)Nc1ccc(C)c(C)c1)c1ccc(OC(C)C)cc1 (stereo not given) do in these assays?
HCV inhibitor: inconclusive; Vaccinia mCherry: inactive; VACV Venus inh: inactive

How did COC(=O)c1ccc(Cn2c(SCc3ccccc3F)nc3ccncc32)cc1 do in these assays?
Vaccinia mCherry: inactive; VACV Venus inh: inactive

Results for O=[N+]([O-])c1cc([N+](=O)[O-])c(Oc2cccc3ccccc23)cc1NN1CCCCC1 ?
HCV inhibitor: inactive; Vaccinia mCherry: inactive; VACV Venus inh: inactive

How did COc1cc(/C=N/NC(=O)c2ccc(-c3ccccc3)cc2)cc(OC)c1OC do in these assays?
HCV inhibitor: inactive; Vaccinia mCherry: 5.6µM; VACV Venus inh: inconclusive

How did CCOc1ccc(C(=O)c2cn(Cc3ccc(Cl)cc3)c3cc(OC)c(OC)cc3c2=O)cc1 do in these assays?
Vaccinia mCherry: inactive; VACV Venus inh: inconclusive

What do the screens show for `Fc1ccc2nc(-c3ccccc3)ccc2c1`?
Vaccinia mCherry: inactive; VACV Venus inh: inactive

How did COc1ccc(NC(=O)COC(=O)c2c3c(nc4ccccc24)CCCC3)cc1 do in these assays?
HCV inhibitor: inconclusive; Vaccinia mCherry: inconclusive; VACV Venus inh: inactive

How did Cc1ccc(S(=O)(=O)N2CCOCC2)cc1NC(=O)c1ccc(F)cc1F do in these assays?
HCV inhibitor: inactive

Results for O=C(c1ccc(Oc2ccc([N+](=O)[O-])cc2Cl)cc1)N1CCCC1 ?
HCV inhibitor: inactive; Vaccinia mCherry: inactive; VACV Venus inh: inactive

What do the screens show for `O=C1c2cccc3c([N+](=O)[O-])ccc(c23)C(=O)N1c1ccc(Cl)cn1`?
HCV inhibitor: 10µM; Vaccinia mCherry: inactive; VACV Venus inh: inactive

What do the screens show for `O=C(Nc1n[nH]c(=S)s1)c1ccc2ccccc2c1`?
HCV inhibitor: inactive; Vaccinia mCherry: inactive; VACV Venus inh: inactive

How did C/C(=N\NC(N)=S)C12CC3CC(CC(C3)C1)C2 do in these assays?
HCV inhibitor: inconclusive; Vaccinia mCherry: 11µM; VACV Venus inh: 8.9µM

How did O=C(NCc1ccccn1)c1nn(-c2ccccc2F)nc1CO do in these assays?
Vaccinia mCherry: inactive; VACV Venus inh: inactive

Results for COCC(C)NC(=O)c1cc(S(=O)(=O)N2CCCCC2)ccc1N1CCOCC1 (stereo not given) ?
HCV inhibitor: inactive; Vaccinia mCherry: inactive; VACV Venus inh: inactive

How did CCOc1ccc(CC(=O)Nc2c(C(=O)c3ccc(C)cc3)oc3ccccc23)cc1OCC do in these assays?
Vaccinia mCherry: inactive; VACV Venus inh: inactive

What do the screens show for `C/C(=N\NC(N)=S)C1(C)CCCCC1`?
HCV inhibitor: inactive; Vaccinia mCherry: inconclusive; VACV Venus inh: inconclusive

How did CCC(Sc1nc(-c2ccccc2)c(-c2ccccc2)[nH]1)C(=O)O (stereo not given) do in these assays?
HCV inhibitor: inactive; Vaccinia mCherry: inactive; VACV Venus inh: inactive

How did Nc1c(Cl)cc(/C=C2\C=Cc3ccccc32)cc1Cl do in these assays?
Vaccinia mCherry: inactive; VACV Venus inh: inactive

What do the screens show for `CCOC(=O)c1c(-c2ccccc2)oc2cc(CN(C)C)c(O)c(CN(C)C)c12`?
HCV inhibitor: 10µM

How did COc1ncccc1C(=O)N1CCOc2ccc(C(O)C(c3ccccc3)c3ccccc3)cc2C1 (stereo not given) do in these assays?
Vaccinia mCherry: inactive; VACV Venus inh: inactive

How did Cc1cccc(NC(=O)CCc2ccccc2)c1 do in these assays?
HCV inhibitor: inconclusive; Vaccinia mCherry: inactive; VACV Venus inh: inactive

Results for Cc1ccc(SCc2cc(=O)[nH]c(Nc3nc(C)c4ccc(C)cc4n3)n2)cc1 ?
HCV inhibitor: inactive; Vaccinia mCherry: inactive; VACV Venus inh: inactive

How did O=C1C(=O)c2ccccc2C([O-])=C1[n+]1ccccc1 do in these assays?
HCV inhibitor: inactive

What do the screens show for `CCN(CC)c1ccc(NC(=O)c2cc(CN3CCCC3)on2)c(C)c1`?
Vaccinia mCherry: inactive; VACV Venus inh: inactive

What do the screens show for `Cc1cc(C)cc(-n2nnnc2SCC(=O)Nc2cccc(NC(=O)c3ccco3)c2)c1`?
HCV inhibitor: inconclusive; Vaccinia mCherry: inconclusive; VACV Venus inh: inactive

What do the screens show for `c1ccc(-c2csc3ncnc(NCc4ccccn4)c23)cc1`?
HCV inhibitor: 10µM

How did O=C(c1ccc(F)cc1Cl)N(Cc1ccco1)C1CCS(=O)(=O)C1 (stereo not given) do in these assays?
HCV inhibitor: inactive; Vaccinia mCherry: inactive; VACV Venus inh: inactive

What do the screens show for `CSc1ccc(CN(C)C(=O)C2CCN(C(=O)Nc3ccccc3)CC2)cc1`?
HCV inhibitor: 10µM

What do the screens show for `COC(=O)c1cc(CNC(=O)c2ccccn2)cc(NC(=O)c2ccccc2OC)c1`?
Vaccinia mCherry: inactive; VACV Venus inh: inactive
